# KB-V1 MDR tox = kills drug-selected multidrug resistant KB-V1 cells. KB-V1 MDR cells viability, CellTiter-Glo, 72 h. AID 1347076. Potency, µM (titrated, usually from 46.1 µM), most hits filed as cytotoxic. 400,000 compounds, 3.4% hits; further: nearly all actives have a fitted effect of over 60% in size
#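 KB-V1, DMEM (no phenol red) + 10% FBS; cpd pin-transferred, titration series; 72 h, 37 degrees C; CellTiter-Glo, luminescence. Data normalized, curve-fit.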
# HT1080-NT tox = kills 2HG-producing HT-1080-NT fibrosarcoma cells. HT-1080-NT fibrosarcoma viability, CellTiter-Glo ATP luminescence, 48 h. Potency, µM (titrated, usually from 46.1 µM), inactives show at the top dose activity, negative = less viability, actives largely listed as cytotoxic. 360,000 compounds, 1.6% hits. AID 686970;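 further: NT is the 2HG producing partner of a matched IDH1 knockdown line; 0% = DMSO-treated cells and -100% = media-only wells without cells; nearly all actives have a fitted effect of over 55% in size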
#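 Viability by CellTiter-Glo luminescence after 48 h compound exposure at 37C of HT-1080-NT cells (750/well, RPMI, 5% FBS). % activity scaled between DMSO wells and medium-only wells, then curve-fitted and categorized by curve class.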
# TDP1 cell CPT = growth inhibition of DT40 Tdp1-/-;hTDP1 cells with camptothecin (screen for TDP1 inhibitors). chicken DT40 Tdp1-/-;hTDP1 cells + 20 nM CPT, ATP luminescence, 48 h. Potency, µM (top dose mostly 46.2 µM), without a hit: at the highest dose activity change, negative = growth inhibition, most hits filed as inhibitors. 420,000 compounds, 12% hits. AID 686979; further: nearly all actives have a fitted effect of over 55% in size
#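 Cell growth measured by CellTiter-Glo luminescence after a minimum 48 h, 37 C compound exposure with 20 nM CPT in Tdp1-knockout DT40 cells stably expressing hTDP1, seeded 400/well; qHTS titration format.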
# DT40 TDP1 no CPT = qHTS for Inhibitors of human tyrosyl-DNA phosphodiesterase 1 (TDP1): qHTS in cells in absence of CPT; DT40 Tdp1-/- hTDP1 cells, no CPT, ATP luminescence, 48 h; 420,000 compounds, 15% hits; Potency, µM (titrated, usually from 46.2 µM), for inactives: at the top dose activity change, negative = growth inhibition, actives largely listed as inhibitors; further: nearly all actives have a fitted effect of over 55% in size
#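 Growth of hTDP1-complemented DT40 Tdp1-knockout cells is measured by ATP luminescence after at least 48 hr compound exposure at 37 °C, with DMSO substituting for the 20 nM CPT used in the parallel screen.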
# KB-3-1 cytotox = KB-3-1 parental cell cytotoxicity | 400,000 compounds, 1.4% hits | AID 1347075 | Potency, µM (top dose mostly 46.1 µM), hits mostly cytotoxic | KB-3-1 viability, CellTiter-Glo ATP luminescence, 72 h; further: nearly all actives have a fitted effect of over 60% in size
#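 Here the drug-naive KB-3-1 line serves as comparator for MDR sub-line selectivity; cells received compound titrations, 72 h at 37 °C, then CellTiter-Glo readout.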
# HT1080 IDH1KD tx = kills HT-1080 cells with IDH1 knockdown. HT-1080 IDH1 knockdown viability, ATP luminescence, 48 h. 360,000 compounds, 2% hits. Potency, µM (highest dose often 46.1 µM), for the others: at the highest dose activity, negative = toxicity, actives largely listed as cytotoxic;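 further: 0% = DMSO wells and -100% = cell-free medium wells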
#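 Using the IDH1-knockdown HT-1080 line run in the same batch and compound series as the NT line, viability after 48 h at 37 °C was determined by CellTiter-Glo luminescence and expressed as % activity.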
# * = called active by the depositor; i = inactive; ? = inconclusive; nt = no result shown. This is a sample that favours compounds with a hit; in the whole collection about 19% have one here. The call rests on the fitted dose curve; in most records, active means well fitted curve in the direction sought with a large enough effect; inconclusive means small, poorly fitted or top-dose-only effect, or another doubt; inactive means no such curve, though single readings can be large; an effect the other way counts as inactive or inconclusive. Unless noted, on the % scale 0 is the no-effect control and ±100 the full control effect; potency means the concentration at half of the fitted maximal effect.
SMILES,KB-V1 MDR tox,HT1080-NT tox,TDP1 cell CPT,DT40 TDP1 no CPT,KB-3-1 cytotox,HT1080 IDH1KD tx
Cc1cccc(NC(=O)C23CCC(C)(C2Br)C3(C)C)c1 (stereo not drawn),i,-13.5%,-14.3%,?,i,-22.2%
OC(CN1c2ccccc2Sc2ccccc21)Cn1nnc2ccccc21 (stereo not drawn),16.4µM*,-16.1%,?,20.6µM*,?,?
COc1ccc(-c2cc(C(=O)N/N=C/c3cccnc3)c3cc(C)cc(C)c3n2)cc1,?,?,18.4µM*,8.2µM*,i,?
COc1ccc(C(=O)NC(=S)N2CCCC2)cc1,i,14.6%,-9.2%,1.5%,i,9.0%
COc1cccc(Cc2nc3ccccc3nc2SCC(=O)N2CCN(c3ccccc3)CC2)c1,nt,nt,?,23.1µM*,nt,nt
COc1ccc(CN2C(=O)C(CC(=O)NCCc3ccccn3)CC(C(=O)N(C(C)C)C(C)C)=C2C)cc1 (stereo not drawn),i,8.6%,?,?,i,5.5%
CNc1cncc(-c2cccc(O)c2)n1,i,-5.2%,?,-23.2%,i,5.6%
COc1cccc(CNC(=O)Cn2ncn3nc(-c4cccs4)cc3c2=O)c1OC,i,nt,-20.8%,-18.7%,i,nt
Cc1ccc(OCCNC(=O)CNC(=O)Cc2cccc3ccccc23)cc1,i,nt,-26.7%,-16.3%,i,nt
COc1cccc(CNC(=O)CSc2nc3ccccc3nc2Cc2ccccc2)c1,i,nt,?,?,i,nt
c1ccc(-c2noc(-c3ccc4c(c3)OCO4)n2)nc1,4.11µM*,1.78µM*,5.17µM*,5.17µM*,4.61µM*,2.51µM*
Cc1ccc(C)c(NC(=O)CCCn2c(C)c3cnn(-c4ccccc4)c(=O)c3c2C)c1,i,nt,18.4µM*,?,i,nt
Cc1ccc(-c2noc(CCC(=O)Nc3cccc(C#N)c3)n2)cc1,?,-27.2%,?,18.4µM*,i,-26.1%
CCCNC(=O)N(C)C[C@@H]1Oc2cc(C#CC(C)(C)O)ccc2S(=O)(=O)N([C@H](C)CO)C[C@H]1C,i,7.9%,2.2%,23.7%,i,3.7%
COc1ccc(CCN2CC(C(=O)NCCN3CCCC3=O)CCC2=O)cc1 (stereo not drawn),i,-0.3%,-12.1%,-6.8%,i,-9.4%
Cc1cc(C)nc(/N=C(\N)Nc2ccc(-c3ccccc3)cc2)n1,16.4µM*,16.4µM*,7.31µM*,9.2µM*,16.4µM*,16.4µM*
CCOC(=O)C1(Cc2cccc(OC)c2)CCN(Cc2cc(OC)ccc2OC)CC1,i,-3.2%,?,16.4µM*,i,?
Cc1c(OCC(=O)N2CCC(C(=O)O)CC2)ccc2c1oc(=O)c1ccccc12,i,6.9%,6.3%,-2.5%,i,7.6%
COc1cc(/C=C2\CC/C(=C\c3cc(OC)c(OC)c(OC)c3)C2=O)cc(OC)c1OC,i,-4.0%,?,10.3µM*,i,-2.8%
CCn1c(C(=O)N2CCC(C(=O)NCCCOC)CC2)cc2sccc21,i,nt,-21.0%,-11.7%,i,nt
CC1(C(=O)N2Cc3ccccc3C2)CCN1C(=O)Cc1ccccc1 (stereo not drawn),i,21.6%,?,?,i,12.9%
CCCCCCN1C[C@@H](n2cc(C3CC3)nn2)[C@H](O)C[C@@H]1c1ccc(C)cc1,i,-27.6%,?,?,i,?
O=[N+]([O-])c1ccc(Cl)c(CN2CCN(c3ncccn3)CC2)c1,i,-0.4%,-0.6%,-18.8%,i,10.3%
Cc1cc(NC(=O)CCCS(=O)(=O)c2nc(-c3cccs3)cc(C(F)(F)F)n2)no1,i,5.8µM*,2.59µM*,2.59µM*,13µM*,5.8µM*
COc1ccc2c(c1)nc(NCCCO)n2Cc1ccccc1,i,0.3%,-1.1%,?,i,6.6%
SMILES,KB-V1 MDR tox,HT1080-NT tox,TDP1 cell CPT,DT40 TDP1 no CPT,KB-3-1 cytotox,HT1080 IDH1KD tx
O=C(CNC(=S)N(Cc1ccccc1Cl)C1CCCC1)NCCN1CCOCC1,i,9.9%,4.2%,1.4%,i,13.7%
CCOC(=O)c1oc2ccccc2c1CN1CCN(c2ccccc2)CC1,i,-10.3%,?,18.4µM*,i,-5.9%
CCOCCCNC(=O)CCC(=O)NNc1nc2ccccc2c2nc(-c3ccccc3)nn12,i,7.4%,?,11.6µM*,i,14.6%
CC(=O)N1c2ccc(S(=O)(=O)N3CCC(C(=O)NC4CCCCC4)CC3)cc2CC1C (stereo not drawn),i,1.7%,-15.7%,10.1%,i,2.2%
Cc1ccc(-c2nnc(NCc3nc4ccccc4[nH]3)c3ccccc23)cc1S(=O)(=O)N1CCCCC1,i,-4.1%,20.6µM*,16.4µM*,i,3.5%
CC1CCCCN1C(=O)CSc1nc2c(c(=O)n(C)c(=O)n2C)n1C (stereo not drawn),i,-0.6%,-3.3%,-17.8%,i,-1.7%
c1ccc(-c2noc(-c3ccc4ccccc4c3)n2)nc1,5.8µM*,-19.0%,?,23.1µM*,?,-24.9%
CCC(Sc1nc2ccccc2c2nc(-c3ccccc3)nn12)C(=O)Nc1cccc(OC)c1 (stereo not drawn),?,nt,?,18.4µM*,i,nt
COc1ccc(CCNCc2ccc(-c3ccccc3)cc2)cc1OC,?,23.1µM*,?,23.1µM*,i,23.1µM*
COc1cccc(C(=O)Nc2nc(C)cs2)c1,i,2.5%,-17.7%,-12.8%,i,-0.9%
Cc1ccc(S(=O)(=O)c2c(N)n(CCC(C)C)c3nc4ccccc4nc23)cc1,13µM*,?,?,?,?,?
CC(NC(=O)COc1ccc(N(C)S(=O)(=O)c2ccccc2)cc1)c1ccccc1 (stereo not drawn),i,5.2%,?,?,i,-3.0%
CS(=O)(=O)NCCc1csc2nc(-c3ccccc3)nn12,nt,nt,-3.7%,0.5%,nt,nt
COc1cc(NC(=O)CSc2nc(-c3cccs3)cc(C(F)(F)F)n2)cc(OC)c1OC,i,nt,20.6µM*,?,i,nt
CC(C)(C)c1ccc(C2CC2C(=O)N/N=C\c2ccc[nH]2)cc1 (stereo not drawn),?,2.59µM*,?,?,14.6µM*,1.64µM*
